SMILES strings stand for the structures. Activity calls are given as the source filed them.

The nature of experiment [1]: small molecules captured by biotinylated probe aFSTL3 – biochemical, small-molecule microarray, fluorescence 635/667, stem cell growth factor project, primary screen (AID 1064).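 Also: measures binding of the biotinylated anti-FSTL3 antibody to printed compounds.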 To be noted: higher = more signal.
A short description of experiment [2]: binders from COS7 lysate, DM2A8 probe, primary screen, torsin A project, cell lysate, small-molecule microarray, fluorescence 635/667 (AID 1065). To be noted: higher = more signal, COS7 lysate expressing mutant human TOR1A.
Experiment [3] in a line: small molecules captured by biotinylated probe aFGF2 – biochemical, small-molecule microarray, fluorescence 635/667, stem cell growth factor project, primary screen (AID 1067).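 Also: measures binding of biotinylated aFGF2 protein to printed compounds on slides; z-score merges feature fluorescence and signal-to-noise across triplicate slides.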 To be noted: higher = more signal.
Experiment [4] can be described thus: small molecules captured by biotinylated probe aFGF10 – biochemical, small-molecule microarray, fluorescence 635/667, stem cell growth factor project, primary screen (AID 1071).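 Also: score merges 667 nm spot intensity and signal to noise from triplicate slides.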 To be noted: higher = more signal.
The target in experiment [5] is Neurogenic locus notch homolog protein 2 (Homo sapiens) (UniProt Q04721). Kind of experiment: small molecules binding Notch2 protein – biochemical, small-molecule microarray, 635 nm fluorescence, stem cell growth factors, primary screen (AID 1073). To be noted: higher = more signal.
The target in experiment [6] is Pro-neuregulin-1, membrane-bound isoform (Homo sapiens) (UniProt Q02297). Kind of experiment: small molecules binding neuregulin-1 protein – biochemical, small-molecule microarray, fluorescence 635/667, psychiatric disease protein project, primary screen (AID 1075).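 Also: score combines 667 nm spot fluorescence with signal to noise.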 To be noted: NRG1 binding, 635 nm fluorescence, higher = more signal.
Experiment [7] has as its system Neuregulin-1 EGF-like domain. The experiment is described as follows: small molecules binding NRG1 EGF domain – biochemical, small-molecule microarray, 635 nm fluorescence, primary screen (AID 1081).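 Also: binding of the protein to compounds printed on small-molecule microarray slides.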 To be noted: higher = more signal.
Experiment [8] in a line: FRG1 expression reporter modulators in myotubes – cell-based, C2C12 myotubes, firefly/Renilla luciferase, luminescence, FRG1 inhibition for FSHD, primary screen (AID 1084). Particulars: FRG1 promoter luciferase, higher = more signal, called active from +8 up or from −8 down.
Experiment [9] is described as follows: small molecules captured by biotinylated probe aFST – biochemical, small-molecule microarray, fluorescence 635/667, stem cell growth factor project, primary screen (AID 1086).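 Also: score merges 667 nm fluorescence with signal-to-noise of each printed compound spot.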 Particulars: higher = more signal.
A short description of experiment [10]: binders of probe aHhip on microarray, primary screen, stem cell growth factor project, biochemical, small-molecule microarray, fluorescence 635/667 (AID 1087).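 Also: score merges spot fluorescence at 667nm with spot signal to noise ratio.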 Particulars: higher = more signal.
In experiment [11] the test system is PRMT1 (protein arginine N-methyltransferase 1). Kind of experiment: small molecules binding arginine methyltransferase PRMT1 – biochemical, small-molecule microarray, 635 nm fluorescence, primary screen (AID 1088).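 Also: binding of Prmt1 protein to compounds spotted on small-molecule microarray slides.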 Particulars: higher = more signal.
A short description of experiment [12]: growth effects on S. cerevisiae YJM789 – YJM789 clinical isolate, OD600, 24 h, basal, primary screen (AID 1089).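 Also: growth of clinical yeast isolate S. cerevisiae YJM 789 seeded 1000 cells per well; test concentration not given here.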 To be noted: higher = more signal, called active from +8 up or from −8 down.
Experiment [13] can be described thus: S. pombe growth modifiers, basal conditions – strain 972, OD600, 24 h, no modulator, primary screen (AID 1090).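 Also: basal condition with compound alone and no growth modifier present; test concentration not given here.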 To be noted: S. pombe 972 growth, higher = more signal, called active from +8 up or from −8 down.
Experiment [14] in a line: budding yeast growth modifiers under rapamycin – strain BY4716, OD600, 96 h, primary screen (AID 1091). Also: test concentration not given here. Particulars: S. cerevisiae BY4716 + rapamycin, higher = more signal, called active from +8 up or from −8 down.
The target of experiment [15] is Torsin-1A-interacting protein 2 (Homo sapiens) (UniProt Q8NFQ8). The experiment is described as follows: small molecules binding lysate-expressed LULL1 – cell lysate, human LULL1 lysate, 635/667 nm fluorescence, primary screen (AID 1092).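 Also: probe is lysate of COS7 cells overexpressing human LULL1; score merges per-feature 667 nm fluorescence with signal-to-noise.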 To be noted: small-molecule microarray, hLULL1 lysate binding, 635 nm fluorescence; higher = more signal.
Experiment [16] is described as follows: optical density change of DRC41 E. coli – strain DRC41, OD650, 24 h, E. coli filamentation project, primary screen (AID 1093).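 Also: MC1000 strain lacking acrAB efflux and sulA so SOS filamentation is blocked; test concentration not given here.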 To be noted: E. coli DRC41 growth, higher = more signal, called active from +8 up or from −8 down.
The nature of experiment [17]: probe aLefty2 binding to arrayed compounds – biochemical, biotinylated probe, 635/667 nm fluorescence, primary screen (AID 1094).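 Also: score merges spot fluorescence near 667 nm with spot signal-to-noise ratio.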 To be noted: small-molecule microarray, higher = more signal.
The subject of experiment [18] is Noggin (protein binding on small-molecule microarray). The experiment is described as follows: small molecules binding Noggin protein – biochemical, 635/667 nm fluorescence, primary screen (AID 1095).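 Also: score merges 667 nm feature fluorescence with signal to noise over triplicate slides.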 Particulars: 635 nm fluorescence, higher = more signal.
The target of experiment [19] is Neurogenic locus notch homolog protein 3 (Homo sapiens) (UniProt Q9UM47). Kind of experiment: small molecules binding NOTCH3 protein – biochemical, 635/667 nm fluorescence, primary screen (AID 1096). To be noted: small-molecule microarray, 635 nm fluorescence, higher = more signal.
The nature of experiment [20]: probe aEGFR binding to arrayed compounds – biochemical, biotinylated probe, 635/667 nm fluorescence, primary screen (AID 1097).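 Also: probe is a biotinylated anti-EGFR antibody binding compounds printed on slides; score combines fluorescence near 667 nm and signal to noise of each spot.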 Particulars: small-molecule microarray, higher = more signal.

Chain of Pro-neuregulin-1, membrane-bound isoform (Homo sapiens) (Q02297 whole entry, looked up, the tested form may be a part, canonical isoform): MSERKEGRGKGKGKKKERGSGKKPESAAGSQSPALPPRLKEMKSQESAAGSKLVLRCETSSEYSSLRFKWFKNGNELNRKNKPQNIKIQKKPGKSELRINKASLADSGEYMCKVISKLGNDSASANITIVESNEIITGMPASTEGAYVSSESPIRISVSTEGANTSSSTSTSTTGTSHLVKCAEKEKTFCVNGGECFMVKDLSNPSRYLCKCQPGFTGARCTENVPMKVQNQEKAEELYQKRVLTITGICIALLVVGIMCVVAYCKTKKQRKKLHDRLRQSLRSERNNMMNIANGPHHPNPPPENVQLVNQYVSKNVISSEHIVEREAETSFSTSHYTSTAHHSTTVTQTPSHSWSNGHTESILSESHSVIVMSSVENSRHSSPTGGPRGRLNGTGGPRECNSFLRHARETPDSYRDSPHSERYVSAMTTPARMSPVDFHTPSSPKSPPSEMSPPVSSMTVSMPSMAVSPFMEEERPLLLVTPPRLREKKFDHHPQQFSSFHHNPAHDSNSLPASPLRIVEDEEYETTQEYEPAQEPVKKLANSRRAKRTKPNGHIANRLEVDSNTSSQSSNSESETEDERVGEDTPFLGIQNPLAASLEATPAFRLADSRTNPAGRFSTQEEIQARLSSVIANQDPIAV
Chain of Neurogenic locus notch homolog protein 2 (Homo sapiens) (Q04721 whole entry, looked up, canonical isoform): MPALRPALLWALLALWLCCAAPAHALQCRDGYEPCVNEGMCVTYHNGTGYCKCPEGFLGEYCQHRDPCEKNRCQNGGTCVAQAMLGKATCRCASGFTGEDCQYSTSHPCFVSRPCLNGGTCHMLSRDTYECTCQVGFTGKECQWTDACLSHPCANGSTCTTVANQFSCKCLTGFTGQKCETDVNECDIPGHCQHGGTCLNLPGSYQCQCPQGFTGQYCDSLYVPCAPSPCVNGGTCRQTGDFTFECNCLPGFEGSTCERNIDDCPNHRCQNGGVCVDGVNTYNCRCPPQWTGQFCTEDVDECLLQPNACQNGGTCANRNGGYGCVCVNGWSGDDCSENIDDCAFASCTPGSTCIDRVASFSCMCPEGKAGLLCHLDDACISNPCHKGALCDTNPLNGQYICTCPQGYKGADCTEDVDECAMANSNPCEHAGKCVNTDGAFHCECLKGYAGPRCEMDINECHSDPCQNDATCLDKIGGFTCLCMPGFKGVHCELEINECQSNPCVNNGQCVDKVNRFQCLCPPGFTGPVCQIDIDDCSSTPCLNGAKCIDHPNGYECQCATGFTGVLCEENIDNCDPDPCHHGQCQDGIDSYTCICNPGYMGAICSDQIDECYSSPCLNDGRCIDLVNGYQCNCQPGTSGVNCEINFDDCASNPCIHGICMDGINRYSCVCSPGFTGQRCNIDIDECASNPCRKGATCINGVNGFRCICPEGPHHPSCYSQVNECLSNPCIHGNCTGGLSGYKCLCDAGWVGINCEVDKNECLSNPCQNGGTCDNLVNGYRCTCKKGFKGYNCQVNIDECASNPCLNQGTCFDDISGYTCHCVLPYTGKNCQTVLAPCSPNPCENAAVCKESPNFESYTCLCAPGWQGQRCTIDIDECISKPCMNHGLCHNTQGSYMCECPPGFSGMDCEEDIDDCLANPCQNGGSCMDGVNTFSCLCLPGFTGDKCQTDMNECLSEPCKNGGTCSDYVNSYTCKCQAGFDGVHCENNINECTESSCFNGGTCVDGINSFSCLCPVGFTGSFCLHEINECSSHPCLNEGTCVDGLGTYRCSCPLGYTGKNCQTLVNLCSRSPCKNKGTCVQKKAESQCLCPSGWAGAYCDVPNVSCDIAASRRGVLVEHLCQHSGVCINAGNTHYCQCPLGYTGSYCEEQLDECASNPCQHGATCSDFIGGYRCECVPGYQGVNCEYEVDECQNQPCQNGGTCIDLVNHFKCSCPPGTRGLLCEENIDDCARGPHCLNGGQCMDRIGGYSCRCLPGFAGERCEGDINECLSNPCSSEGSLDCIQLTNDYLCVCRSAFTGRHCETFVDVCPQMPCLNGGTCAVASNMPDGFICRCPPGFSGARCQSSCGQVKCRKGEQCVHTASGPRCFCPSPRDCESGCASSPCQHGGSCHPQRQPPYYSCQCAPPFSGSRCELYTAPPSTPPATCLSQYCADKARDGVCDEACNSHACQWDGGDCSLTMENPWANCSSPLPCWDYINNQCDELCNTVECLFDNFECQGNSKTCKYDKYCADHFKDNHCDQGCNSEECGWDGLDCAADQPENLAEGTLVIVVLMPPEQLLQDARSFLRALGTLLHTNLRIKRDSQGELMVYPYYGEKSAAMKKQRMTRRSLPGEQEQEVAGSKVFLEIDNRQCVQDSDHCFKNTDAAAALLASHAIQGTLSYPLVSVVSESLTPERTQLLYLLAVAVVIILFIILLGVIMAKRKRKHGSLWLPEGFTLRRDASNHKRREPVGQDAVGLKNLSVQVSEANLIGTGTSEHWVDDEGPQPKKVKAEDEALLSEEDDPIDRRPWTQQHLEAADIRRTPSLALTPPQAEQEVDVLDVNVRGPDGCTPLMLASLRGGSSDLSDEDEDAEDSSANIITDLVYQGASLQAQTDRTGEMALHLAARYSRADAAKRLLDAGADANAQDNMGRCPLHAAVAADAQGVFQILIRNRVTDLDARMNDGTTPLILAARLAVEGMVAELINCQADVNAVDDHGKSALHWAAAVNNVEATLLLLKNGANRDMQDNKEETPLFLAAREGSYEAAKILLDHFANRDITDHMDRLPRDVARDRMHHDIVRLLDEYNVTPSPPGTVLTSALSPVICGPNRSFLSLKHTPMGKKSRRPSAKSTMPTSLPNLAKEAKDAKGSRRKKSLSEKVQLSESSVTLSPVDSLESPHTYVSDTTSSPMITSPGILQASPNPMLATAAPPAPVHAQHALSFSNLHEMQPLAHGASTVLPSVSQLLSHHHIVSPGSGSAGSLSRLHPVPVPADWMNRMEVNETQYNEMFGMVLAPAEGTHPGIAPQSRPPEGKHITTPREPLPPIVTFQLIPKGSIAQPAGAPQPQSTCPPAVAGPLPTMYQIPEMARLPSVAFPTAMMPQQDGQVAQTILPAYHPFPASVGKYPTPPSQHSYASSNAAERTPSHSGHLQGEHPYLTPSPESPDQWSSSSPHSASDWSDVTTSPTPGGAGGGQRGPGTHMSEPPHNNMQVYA
Chain of Torsin-1A-interacting protein 2 (Homo sapiens) (Q8NFQ8 whole entry, looked up): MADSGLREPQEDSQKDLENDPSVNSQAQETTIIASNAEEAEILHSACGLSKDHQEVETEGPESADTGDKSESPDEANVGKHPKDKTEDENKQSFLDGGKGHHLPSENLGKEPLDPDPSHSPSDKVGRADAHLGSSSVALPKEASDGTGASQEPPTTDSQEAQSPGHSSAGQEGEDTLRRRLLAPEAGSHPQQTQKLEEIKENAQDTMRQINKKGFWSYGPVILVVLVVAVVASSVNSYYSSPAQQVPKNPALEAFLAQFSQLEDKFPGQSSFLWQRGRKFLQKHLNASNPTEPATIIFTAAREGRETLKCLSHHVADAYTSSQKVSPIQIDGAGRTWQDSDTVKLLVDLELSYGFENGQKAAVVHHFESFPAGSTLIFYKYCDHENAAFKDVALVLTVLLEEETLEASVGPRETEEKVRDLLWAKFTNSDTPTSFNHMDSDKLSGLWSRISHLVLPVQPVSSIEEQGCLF

Turning to `C=CCC(OC(C)=O)[C@@H]1[C@@H](N(Cc2ccc(-c3cccc(C(F)(F)F)c3)o2)C(=O)Cc2ccc(OC)cc2)c2cc(OCCCO)ccc2N1C(=O)Cc1ccc2ccccc2c1` (stereo not given in full), the composite z-score in experiment [1] is -0.131; in experiment [2] it was -0.919; in experiment [3], -0.0715; in [4], -0.139; in experiment [5], -0.696; in experiment [6] it was 0.465. For the same compound, the composite z-score in experiment [7] was 0.113; in experiment [9] it was 0.069; in [10] it was 0.0505; in experiment [11], 0.466; in experiment [15], 0.958; in [17], -0.0654. Also, the composite z-score in experiment [18] was -0.621; in [19], -0.246; in experiment [20], -0.217. Moreover, the z-score is -0.734 (inactive) in experiment [8]; 0.807 (inactive) in [12]; 0.243 (inactive) in [13]; -0.386 (inactive) in [14]; -0.406 (inactive) in experiment [16].
Take `CC(C)N1CC=CC23O[C@@H]4/C=C\CCCOC(=O)C4[C@H]2C(=O)N(CCCCCCO)[C@@H]3C1=O` (stereo not given in full): the composite z-score in experiment [1] is 0.59; in [2] it was 0.525; in [3], -0.0924; in experiment [4], 0.716; in experiment [5], -0.602; in experiment [6], 2.01. The composite z-score in [7] was 1.03; in experiment [9], -0.302; in [10], 0.139; in experiment [11], 0.529; in [15] it was 3.18; in [17] it was -0.121. Further, the composite z-score in experiment [18] is -1.26; in experiment [19], -0.112; in experiment [20] it was -0.152. The z-score in experiment [8] is 0.163 (inactive); in experiment [12], 0.226 (inactive); in [13], -2.03 (inactive); in experiment [14] it was -0.331 (inactive); in experiment [16], 2 (inactive).
For `O=C1c2ccccc2[C@](Cc2ccccc2I)(C(=O)NC2CC2)[C@H](c2ccc(CO)cc2)N1Cc1ccccc1C(F)(F)F`, the composite z-score in experiment [1] was -0.0446; in experiment [2], 0.338; in [3], -0.0878; in experiment [4] it was 0.433; in experiment [5], -0.229; in experiment [6], 1.74. Besides, the composite z-score in experiment [7] was 1.26; in experiment [9] it was 0.11; in [10] it was -0.0726; in experiment [11], 1.55; in experiment [15], 2.76; in experiment [17] it was -0.0817. For the same compound, the composite z-score in experiment [18] is 0.894; in experiment [19] it was 1.06; in experiment [20], -0.139. The z-score was -2.07 (inactive) in experiment [8]; -0.124 (inactive) in experiment [12]; -0.684 (inactive) in experiment [13]; 0.341 (inactive) in experiment [14]; -1.8 (inactive) in experiment [16].
`[N-]=[N+]=NCc1ccccc1[C@H]1OC(c2ccc(OCCCO)cc2)=N[C@@]1(Cc1ccccc1)C(=O)NCCN1CCOCC1`: the composite z-score in experiment [1] is -0.714; in [2], 0.614; in experiment [3] it was -0.0627; in [4], 1.09; in experiment [5], 1.49; in experiment [6], 1.34. Besides, the composite z-score is 1.23 in experiment [7]; 0.213 in experiment [9]; -0.0994 in experiment [10]; 1.53 in [11]; 3.34 in experiment [15]; 0.443 in experiment [17]. Moreover, the composite z-score in experiment [18] is 0.52; in [19], 1.09; in experiment [20] it was -0.0329. Moreover, the z-score in experiment [8] is -0.731 (inactive); in experiment [12], -1.07 (inactive); in [13], -0.864 (inactive); in experiment [14] it was -0.31 (inactive); in experiment [16] it was 1.12 (inactive).
With `COc1ccc([Si](C)(C)[C@@H]2[C@@H](CC(=O)N3Cc4ccccc4C[C@H]3CO)O[C@]3(C(=O)N(Cc4ccc(N5CCC5=O)cc4)c4ccccc43)[C@H]2C)cc1`, the composite z-score was -0.406 in [1]; 0.351 in experiment [2]; -0.12 in [3]; 0.163 in [4]; 0.291 in [5]; 0.636 in experiment [6]. For the same compound, the composite z-score in [7] was 0.866; in experiment [9], 0.246; in [10], -0.23; in experiment [11], 1.55; in experiment [15] it was 2.77; in experiment [17] it was -0.0945. Further, the composite z-score in [18] was 1.32; in experiment [19], 1.14; in experiment [20] it was -0.0954. Besides, the z-score in experiment [8] was -1.63 (inactive); in [12], 0.68 (inactive); in experiment [13] it was 1.02 (inactive); in experiment [14], 3.23 (inactive); in experiment [16] it was 0.409 (inactive).
With `COc1ccc([Si](C)(C)[C@H]2[C@H](CCO)O[C@@]3(C(=O)N(Cc4ccccc4)c4ccc(N5C(=O)c6ccccc6Oc6ccccc65)cc43)[C@@H]2C)cc1`, the composite z-score in experiment [1] was 0.342; in experiment [2], -0.393; in experiment [3] it was -0.0591; in experiment [4], 0.606; in experiment [5] it was -0.0653; in experiment [6], 0.777. In addition, the composite z-score in experiment [7] is 0.79; in experiment [9], -0.0173; in experiment [10], -0.169; in experiment [11], 1.12; in experiment [15] it was 1.94; in experiment [17], -0.114. Besides, the figures for the composite z-score in [18], in experiment [19] and in experiment [20] were -0.355, 0.427 and -0.174, respectively. Further, the z-score in [8] was -1.55 (inactive); in experiment [12], -0.234 (inactive); in experiment [13] it was 0.723 (inactive); in experiment [14], 4.27 (inactive); in experiment [16] it was 1.25 (inactive).
`C=C(CCCC)C(=O)CC[C@@H](OC(=O)c1cccnc1)c1ccc(OCCO)cc1`: the composite z-score in experiment [1] is -0.449; in experiment [2], 0.887; in experiment [3] it was -0.0894; in [4] it was 0.681; in experiment [5] it was 0.214; in [6], 0.89. The composite z-score in experiment [7] is 1.19; in [9], 0.204; in experiment [10] it was -0.0645; in [11] it was 1.48; in experiment [15], 1.18; in experiment [17], -0.113. Moreover, the composite z-score in [18] is 1.93; in experiment [19], 0.952; in experiment [20], -0.0828. The z-score in [8] is 0.84 (inactive); in experiment [12], -0.405 (inactive); in experiment [13], -2.22 (inactive); in experiment [14] it was -0.861 (inactive); in experiment [16], -0.288 (inactive).
Consider `O=C(O)[C@@H]1C[C@@H]2C(=O)N3CCC[C@H]3C(=O)N2[C@@H]1c1cccc(OCCO)c1`, for which the composite z-score in experiment [1] is 3.06; in [2] it was 2.45; in experiment [3], 0.588; in experiment [4], 0.648; in [5], 1.7; in experiment [6] it was 2.68. Moreover, the composite z-score in experiment [7] was found to be 1.49; in experiment [9], 3.21; in [10], 1.1; in experiment [11], 1.53; in [15] it was 4.25; in experiment [17], 1.49. The figures for the composite z-score in experiment [18], in experiment [19] and in experiment [20] were 1.95, 1.07 and 1.27, respectively. Moreover, the z-score in [8] was 1.39 (inactive); in experiment [12], -0.386 (inactive); in experiment [13], -1.98 (inactive); in experiment [14], -0.533 (inactive); in experiment [16] it was 1.14 (inactive).
Consider `C=CC1c2cc(O)c(OC)cc2CCN1Cc1ccc([N+](=O)[O-])o1` (stereo not given), for which the composite z-score in experiment [1] is 0.29; in experiment [2] it was 0.381; in [3], -0.0156; in [4], 0.673; in experiment [5], 1.12; in experiment [6] it was 1.64. Besides, the composite z-score was 1.09 in [7]; 0.457 in [9]; 0.245 in [10]; -0.047 in [11]; 2.77 in experiment [15]; 0.0761 in [17]. The composite z-score is -0.273 in experiment [18], 0.606 in experiment [19] and 0.0779 in experiment [20]. The z-score in experiment [8] is -0.0303 (inactive); in [12], 0.994 (inactive); in experiment [13], -0.61 (inactive); in experiment [14] it was 0.757 (inactive); in [16], 0.694 (inactive).

For the origin of these results see PubChem BioAssay.
